ELG1 genotox = qHTS screen for small molecules that induce genotoxicity in human embryonic kidney (HEK293T) cells expressing luciferase-tagged ELG1; HEK293T ELG1-luciferase reporter, luminescence, 16 h; Potency, µM (doses to about 46 µM), inactives show at the highest dose activity change, positive = activation, hits mostly activators; hit rate 1.3% among 330,000; further: % of control where 0% means no effect; nearly all actives have a fitted effect of over 60% in size
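Step 1: seed 2,000 HEK293T ELG1-luciferase cells per well. Step 2: add compound or DMSO, incubate 16 hr at 37 °C. Step 3: ONE-Glo, 30 min at room temperature, read luminescence.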
NPC1 prom act = qHTS Assay for NPC1 Promoter Activators. Potency, µM (series often up to 9.22 µM), for inactives: at the highest dose activation, usual class: activators. Huh7 NPC1 promoter luciferase reporter, 24 h. hit rate 2.4% among 320,000; further: % of control where 0% means no effect; nearly all actives have a fitted effect of over 60% in size
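Compounds in DMSO were transferred onto Huh7 NPC1-luciferase reporter cells pre-incubated 2 h; after 24 h at 37 °C, Amplite reagent was dispensed and luminescence recorded 10 min later.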
Rab9 prom act = qHTS Assay for Rab9 Promoter Activators | Huh7 Rab9 promoter-luciferase reporter, luminescence, 24 h | hit rate 2.8% among 320,000 | Potency, µM (highest dose often 9.22 µM), without a hit: at the top dose activation, negative = inhibition, usual class: activators | AID 485297, 2010; further: % of control where 0% means no effect; nearly all actives have a fitted effect of over 60% in size
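Huh7 reporter line, Rab9 promoter upstream of luciferase. Compound exposure 24 h at 37 °C in reduced-serum medium with 10% FBS. Read-out: luminescence.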
SMN2 splice up = qHTS Assay for Enhancers of SMN2 Splice Variant Expression; HEK293 SMN2-luciferase splicing reporter, luminescence, 30-36 h; Potency, µM (series often up to 46.1 µM), inactives show at the top dose activity change, positive = activation, most hits filed as activators; hit rate 2.8% among 210,000; AID 1458, 2008; further: % of control where 0% means no effect; nearly all actives have a fitted effect of over 55% in size
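HEK293 cells carry an SMN2 minigene-luciferase reporter in which exon 7 inclusion puts luciferase in frame. Cells were seeded at 2000 cells/well, attached for 10-12 hours, then exposed to compounds for 30-36 hours at 37C before ONE-Glo luminescence.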
FLuc modulator = qHTS profiling assay for firefly luciferase inhibitor/activator using purifed enzyme and Km concentrations of substrates (counterscreen for miR-21 project); Potency, µM (doses to about 57.5 µM), for inactives: at the top dose activity change, negative = inhibition, most hits filed as inhibitors; AID 588342, 2011; purified FLuc, Km substrates, luminescence inhibition; hit rate 6.9% among 360,000;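 further: plate controls were vehicle for no effect and reference inhibitor for full effect; nearly all actives have a fitted effect of over 55% in size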
Target sequence (P08659 whole entry, looked up): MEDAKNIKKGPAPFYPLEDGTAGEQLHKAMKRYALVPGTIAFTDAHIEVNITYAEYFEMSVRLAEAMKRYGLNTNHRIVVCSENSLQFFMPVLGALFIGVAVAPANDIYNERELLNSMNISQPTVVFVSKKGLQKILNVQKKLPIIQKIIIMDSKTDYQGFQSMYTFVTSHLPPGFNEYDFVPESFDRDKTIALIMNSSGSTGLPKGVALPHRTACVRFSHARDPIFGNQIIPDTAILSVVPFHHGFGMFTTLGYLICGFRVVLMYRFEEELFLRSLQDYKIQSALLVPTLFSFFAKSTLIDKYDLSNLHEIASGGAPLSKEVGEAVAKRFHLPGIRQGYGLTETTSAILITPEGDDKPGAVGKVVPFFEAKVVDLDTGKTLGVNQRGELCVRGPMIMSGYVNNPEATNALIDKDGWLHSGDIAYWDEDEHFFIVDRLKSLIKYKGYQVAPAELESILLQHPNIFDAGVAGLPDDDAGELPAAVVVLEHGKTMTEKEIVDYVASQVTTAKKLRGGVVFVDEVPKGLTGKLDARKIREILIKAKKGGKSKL
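Purified P. pyralis luciferase (10nM final) with 10uM D-luciferin and 10uM ATP (Km levels) in 50mM Tris acetate pH 7.5, 10mM Mg acetate, 0.01% Tween-20, 0.05% BSA; qHTS 6-point titration, ~60 µM downward; luminescence read.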
Numbers without * were called inactive; ? = inconclusive; . = no result shown; [ ] = remark or other dose. Shown are actives, neighbours in structure and some others; about 7.4% of the full set was active somewhere. The call rests on the fitted dose curve; in most records, active means well fitted curve in the direction sought with a large enough effect; inconclusive means small, poorly fitted or top-dose-only effect, or another doubt; inactive means no such curve, though single readings can be large; an effect the other way counts as inactive or inconclusive. Potency means the concentration at half of the fitted maximal effect.

SMILES	ELG1 genotox	NPC1 prom act	Rab9 prom act	SMN2 splice up	FLuc modulator
C(=N\c1nc2ccccc2n1CCN1CCOCC1)/c1cccs1	0%	-5%	0%	-4%	?
COc1ccc(CNc2nccs2)cc1OC	1%	0%	-4%	.	10%
Nc1nc(COc2ccc3ccccc3c2)cs1	.	.	.	30%	12µM*
CCN(CC)c1ccc(C(=O)NN)cc1	10%	-3%	-2%	-5%	-4%
O=C(Nc1cccc(F)c1)c1ccc(CSc2ccccc2)o1	19%	23%	21%	?	19µM*
Cn1c(/C=C/c2ccc(Br)cc2)nc2ccccc2c1=O	?	3.5µM*	?	.	?
Cc1cccc(-c2nc(CCNC(=O)Cc3ccccc3)cs2)c1	.	.	.	.	-19%
O=C(Nc1ccc(Br)cc1)c1cc([N+](=O)[O-])cc([N+](=O)[O-])c1	-15%	-1%	5%	.	2%
O=C(Nc1nc2cc3c(cc2s1)OCO3)c1ccc(N2C(=O)CCC2=O)cc1	-2%	2%	9%	.	-10%
Clc1nssc1=Nc1ccc(Br)cc1	-6%	4%	-2%	-12%	24µM*
Cc1ccc(Nc2nc(N)nc(COC(=O)C3=COCCO3)n2)cc1	?	2µM*	2.8µM*	.	13µM*
COC(=O)c1cc(=O)[nH]c(=O)[nH]1	.	.	.	-1%[9.22 µM]	.
COc1ccc2ccccc2c1/C=N\NC(=O)c1ccc(C)s1	1%	3%	-1%	.	12µM*
Brc1c(-c2ccc3c(c2)OCO3)nc2ncccn12	?	16%	?	.	24µM*
Nc1ccc(C#Cc2ccccc2)cc1	?	22%	30%	24%	15µM*
CCOc1ccccc1NC(=O)c1ccc2c(=O)n3c(nc2c1)CCCCC3	-6%	11%	4%	.	?
C=CCn1c(C)cc(C(=O)COC(=O)CNC(=O)c2ccccc2)c1C	14%	-1%	-6%	-23%	13µM*
Cc1ccc(NC(=O)CN2C(=O)NC3(CCCc4ccccc43)C2=O)c([N+](=O)[O-])c1 (stereo not given)	-8%	0%	11%	.	1%
O=C(NCC1CCCO1)c1coc2nc3ccccc3nc12 (stereo not given)	-1%	3%	9%	5%	11µM*
Cc1ccc(C(=O)Nc2ccc3c(c2)nc2n3CCSC2)cc1	?	0.71µM*	0.56µM*	.	2.7µM*
CC(C)(C)c1ccc(OCCC(=O)NNC(=O)c2ccncc2)cc1	-7%	2%	2%	.	?
CCN(CC)c1ccc(/C=C2/C(=O)c3ccc(C(=O)O)cc3C2=O)cc1	?	-2%	-6%	-2%	0.48µM*
CCOC(=O)Cc1csc(NC(=O)/C=C\c2ccccc2Cl)n1	8%	27%	?	.	1.5µM*
CCOc1ccc(/C=C2\SC(=S)N(CCC(=O)N(CCO)c3ccccc3)C2=O)cc1	-6%	0%	-10%	.	9.5µM*
COc1ccc(C(O)(c2ccccc2OC)C(CN2CCOCC2)c2ccccc2)cc1 (stereo not given)	-7%	0%	-9%	-13%	2%
SMILES	ELG1 genotox	NPC1 prom act	Rab9 prom act	SMN2 splice up	FLuc modulator
CCn1c(C(=O)NCc2ccccc2Br)cc2oc3ccccc3c21	.	.	.	4.5µM*	-10%
O=C(/C=C\c1ccc2c(c1)OCO2)NC1CC(=O)N(c2cccc(F)c2)C1 (stereo not given)	.	.	.	.	-1%
CC(=O)c1cc(-c2ccccc2)n(CC(=O)NCc2ccccc2C)c1C	.	.	.	-7%	-6%
COc1ccc(NC(=O)Nc2ncccc2C)cc1	?	?	?	11µM*	11µM*
Cc1ccc(NC(=O)CNC(=O)c2ccc3c(c2)OCO3)nc1	0%	9%	2%	.	-2%
Cc1cccc(NC(=O)CN2CCC(C(=O)c3ccc4c(c3)OCCO4)CC2)c1	-8%	-1%	-5%	.	6%
COc1ccccc1N1CCN(c2ncnc3c2oc2ccccc23)CC1	?	-24%	-20%	.	27µM*
CC1=C(C(=O)NCc2cccc(F)c2)C2(CCCCC2)OC1=O	.	.	.	.	-7%
O=C1c2ccccc2NC(c2ccc([N+](=O)[O-])cc2)N1O (stereo not given)	-7%	-5%	-17%	-68%	-2%
N/C(=N/OC(=O)c1ccccc1Cl)c1ncc([N+](=O)[O-])s1	?	?	1%	.	4.3µM*
O=C(Nc1cccc(O)c1)c1ccc(NC(=O)c2cccs2)cc1	?	?	5%	.	15µM*
O=C(CCS(=O)(=O)c1ccccc1)Nc1ccc(-c2nc3ccccc3s2)cc1	?	1.6µM*	0.5µM*	1µM*	-19%
CCCNC(=O)COc1coc(CN2CCN(c3ccccc3F)CC2)cc1=O	-6%[9.26 µM]	-2%	-3%	.	-1%
O=C(Nc1cnn(Cc2ccc(F)cc2)c1)c1noc2c1CCCC2	?	?	4µM*	-10%	15µM*
COc1ccc(N2CC(O)=C(c3nc(-c4ccccc4)cs3)C2=N)cc1	-2%	3%	-3%	.	-4%
COC(=O)c1cccc(CN2C(=O)SC(Nc3ccc(Br)cc3)C2=O)c1 (stereo not given)	.	.	.	-4%	-8%
O=C(Nc1cccc([N+](=O)[O-])c1)c1ccc(-c2ccccc2)cc1	5%	12%	26%	2%	-16%
COc1cccc(-c2csc(N3CCC(C(N)=O)CC3)n2)c1	.	.	.	.	17µM*
CC1CCN(C(=O)CSc2nc(-c3ccc(C(C)C)cc3)no2)CC1	.	.	.	.	3.4µM*
CCc1cccc(-n2nnc(S(=O)(=O)c3ccc(OC)cc3)c2C)c1	.	.	.	-62%	5%
O=C(Nc1ccc2oc(-c3cc(Br)ccc3Cl)nc2c1)c1ccc2ccccc2c1	.	.	.	-6%	-8%
CCCC(=O)Nc1ccc(-c2nc3cc(C)c(C)cc3o2)cc1	?	0.35µM*	0.35µM*	11µM*	1.1µM*
CCOC(=O)CSc1nc(C)c2cc(OC)ccc2n1	?	-5%	2%	41%	24µM*
CNC(=O)c1c(NC(=O)c2ccco2)sc2c1CCC2	-1%	14%	?	.	?
Cc1cccc(C)c1OCC(=O)Nc1cccc(C(=O)O)c1	?	1.4µM*	2.5µM*	6.3µM*	2.1µM*
CCc1nnc(NS(=O)(=O)c2ccc(N/C=C\C(=O)c3cccc4ccccc34)cc2)s1	1%	0%	-1%	10%	-5%
COCCNC(=O)CSc1nnc(NC(=O)Nc2ccc(C)cc2)s1	.	.	.	.	12µM*

Source: PubChem BioAssay (National Center for Advancing Translational Sciences (NCATS))
